According to PubChem BioAssay (EPA / NIEHS):
Some compounds were tested as several samples or in several runs, with calls that do not always agree. The source made the active and inactive calls. Rule for the calls: active = hit-call score of the fitted dose curve at least 0.9, where 1 is the maximum; inactive = score below 0.9.

Test: CEETOX_H295R_OHPROG: CeeTox H295R High-throughput Steroidogenesis Assay for OH-Progesterone (OHPROG) (AID 2283435)
Settings: actives raise or lower the signal
Description: CEETOX_H295R is a cell-based, multiplexed-readout assay that uses H295R, a human adrenal gland cell line, with measurements taken at 48 hours after chemical dosing in a 96-well plate.CEETOX_H295R_OHPROG is one of 23 assay component(s) measured or calculated from the CEETOX_H295R assay. It is designed to make measurements of hormone induction, a form of inducible reporter, as detected with absorbance signals by HPLC-MS-MS technology.Data from the assay component CEETOX_H295R_OHPROG was analyzed into 1 assay endpoint. This assay endpoint, CEETOX_H295R_OHPROG, was analyzed with bidirectional fitting relative to DMSO as the negative control and baseline of activity. Using a type of inducible reporter, gain or loss-of-signal activity using HPLC-MS-MS was used to understand synthesis of 17alpha-hydroxyprogesterone in H295R cell line at 48hr of chemical exposure. To generalize the intended target to other relatable targets, this assay endpoint is annotated to the steroid hormone intended target family, where the subfamily is progestagens.
Cell culture and media preparation procedures were conducted in accordance with OECD Test No. 456 guidelines, with minor modifications. H295R cells (ATCC CRL-2128) were expanded for 5 passages and frozen in batches in liquid nitrogen. Prior to the steroidogenesis assay, H295R cells were thawed and passed at least 4 times. The maximum passage was 10. Cells were maintained in a 1:1 mixture of DMEM/F12 supplemented with 5ml/L ITS+ Premix (BD Bioscience) and 12.5 ml/L Nu-Serum (BD Bioscience). After seeding cells into 96-well plates at 50-60% confluency, cells were allowed to adhere overnight. Prior to chemical testing, culture medium was replaced with 175 uL medium containing 10 uM forskolin to stimulate steroidogenesis for 48 hours. Following prestimulation, forskolin medium was replaced with medium containing test chemical solubilized in DMSO (ensuring a final concentration of 0.1% DMSO). Test chemicals were incubated for 48 hours, then the medium was removed and split into 2 vials containing approximately 75uL each, and stored at -80 C prior to hormone analysis. For steroid quantification, media samples were shipped to OpAns, LLC (Durham, NC) on dry ice, and samples were thawed to room temperature prior to liquid-liquid extraction. Steroid hormones were extracted from media samples using methyl tertbutyl ether (MTBE). An extra derivatization with dansyl chloride was included for estrogen (estrone and estradiol) detection only. Steroid hormones were separated by HPLC, eluted using a reverse phase C18 gradient with electrospray positive ionization, followed by quantification by tandem mass spectrometry (MS/MS). Data were acquired on a MassHunter Workstation Acquisition version B03.01 (Agilent Technologies, Inc.) and processed using MassHunter Quantitative Analysis for QQQ. Accuracy was determined for each hormone analyte from 3 standards to determine upper and lower limits of quantification (ULOQ and LLOQ, respectively) using a 7-point standard curve. Precision and accuracy of the extraction and quantification methods were calculated as the percent relative standard deviation (%RSD) of the spiked standards and percent spiked standard recovered, respectively. […] Test medium was removed following chemical exposure, and cell viability was evaluated in the same wells by MTT. MTT procedures were as follows: after removal of test medium, 500 uL of 0.5 mg/ml of 3-[4,5-dimethylthiazol-2-y]2,5-diphenyltetrazoliumbromide solution was added to the cells. Following a 4-hour incubation at 37 C and 5% CO2 to allow formazan-crystal formation, the MTT solution was removed and blue formazan salt crystals were solubilized using 500uL anhydrous isopropanol with shaking for 20 minutes. Absorbance was read at 570 and 650nm using a Packard Fusion microplate reader. Background correction of absorbance units was used to determine percent change relative to controls. […]

Q: With `CC=CC(=O)C1=C(C)C=CCC1(C)C` as the molecule, how does the outcome read?
A: inactive

Q: Which outcome does the source give for `O=C(c1ccc(OCCN2CCCCC2)cc1)c1c(-c2ccc(O)cc2)sc2cc(O)ccc12` here?
A: inactive

Q: With `c1ccc(OCCOc2ccccc2)cc1` as the molecule, how does the AC50 read?
A: 36.9 µM (active)

Q: With `c1coc(CNc2ncnc3nc[nH]c23)c1` as the molecule, how does the outcome read?
A: inactive

Q: With `C[C@]12CC[C@@H]3c4ccc(O)cc4CC[C@H]3[C@@H]1CC[C@@H]2O` as the molecule, how does the outcome read?
A: inactive

Q: With `OCC=Cc1ccccc1` as the molecule, how does the outcome read?
A: inactive

Q: Which outcome does the source give for `CC/C(=C(\c1ccccc1)c1ccc(OCCN(C)C)cc1)c1ccccc1` here?
A: inactive

Q: And the AC50?
A: 0.161 µM (active)

Q: With `CC(=O)C1=C(C)[C@@H]2C[C@@]3(C1)[C@H](C)CC[C@H]3C2(C)C` as the molecule, how does the outcome read?
A: inactive

Q: Which outcome does the source give for `OCCCO` here?
A: inactive

Q: For `CCCc1ccc(O)cc1`, which outcome is on record?
A: inactive

Q: Which AC50 does the source give for `CCCCCCCCCCCCN1CCOCC1` here?
A: 1.86 µM (active)

Q: With `COc1ccc2[nH]cc(CCNC(C)=O)c2c1` as the molecule, how does the AC50 read?
A: 3.07 µM (active)

Q: For `CC(C)(C)c1cccc(O)c1`, which outcome is on record?
A: inactive

Q: For `CCCCCC(=O)O[C@]1(C(C)=O)CC[C@H]2[C@@H]3CCC4=CC(=O)CC[C@]4(C)[C@H]3CC[C@@]21C`, which outcome is on record?
A: inactive

Q: For `O=C(OCc1ccccc1)c1ccccc1O`, which AC50 is on record?
A: 50 µM (active)

Q: With `CC(=O)c1ccc2ccccc2c1` as the molecule, how does the AC50 read?
A: 50 µM (active)

Q: For `CC(=N[Si](C)(C)C)O[Si](C)(C)C`, which outcome is on record?
A: inactive

Q: Which outcome does the source give for `C#C[C@]1(O)CC[C@H]2[C@@H]3CCc4cc(O)ccc4[C@H]3CC[C@@]21C` here?
A: inactive
